Results as given in PubChem BioAssay (Tox21).
Records with an inconclusive call do not appear. Activity calls are given as the source filed them. Unless noted, calls come from the whole dose curve; as a rule, active = well fitted curve in the direction sought with a large enough effect in the repeat runs; inconclusive = weak or mixed curves; inactive = no such curve, though single readings can be large; an effect the other way counts as inactive or inconclusive.

How the values were obtained:
[1] = qHTS assay to identify small molecule antagonists of the vitamin D receptor (VDR) signaling pathway - cell viability counter screen (AID 743225); details: VDR-bla HEK293T viability, CellTiter-Glo luminescence, 16 h; series mostly up to 61 µM; note: nearly all actives have a fitted effect of over 50% in size
Outline: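 Cells (VDR-UAS-bla HEK 293T) are plated, rested 4 h at 37C, dosed with compound and 3 nM final 1-alpha,25-dihydroxy vitamin D3, and incubated 16 h. Viability is taken from CellTiter-Glo luminescence in the reporter wells.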

[2] = qHTS assay to identify small molecule agonists of the NFkB signaling pathway (AID 1159509; active = well fitted curve in the direction sought with a large enough effect in the signal ratio in the repeat runs, not every such curve was filed as active; the % refers to the signal ratio); details: NFkB-bla ME-180 cells, beta-lactamase FRET ratio, 5 h; series mostly up to 61 µM
Outline: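 After overnight attachment, reporter cells received test compounds, DMSO or positive controls and were incubated 5 hr at 37 C. FRET substrate was then added for 1.5 hr at room temperature before dual-emission fluorescence reading.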

[3] = qHTS assay to identify small molecule agonists of the NFkB signaling pathway - cell viability counter screen (AID 1159515; calls by dose curve; note: nearly all actives have a fitted effect of over 55% in size); details: NFkB-bla ME-180 viability, CellTiter-Glo luminescence, 5 h; series mostly up to 61 µM
Outline: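 Using the same wells as the NFkB reporter read, ME-180 NFkB-bla cells given compounds for 5 hr were assessed for viability via CellTiter-Glo, with luminescence taken after a 30 min room-temperature incubation.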

[4] = qHTS assay to identify small molecule agonists of the endoplasmic reticulum stress response signaling pathway (AID 1159516; active = well fitted activation curve with a large enough effect in the signal ratio in the repeat runs, not every such curve was filed as active; the % refers to the signal ratio); details: ESRE-bla HeLa, ER stress beta-lactamase reporter, 5 h; series mostly up to 61 µM
Outline: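 An ESRE-bla HeLa cell assay: compounds were pin-transferred from DMSO onto overnight-plated cells and left 5 hr at 37 C. Substrate was then loaded for 2 hr at room temperature before reading fluorescence at 460 nm and 530 nm.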

[5] = qHTS assay to identify small molecule agonists of the endoplasmic reticulum stress response signaling pathway - cell viability counter screen (AID 1159517; calls by dose curve;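 note: HeLa cells carrying an ER stress response element beta-lactamase reporter; nearly all actives have a fitted effect of over 50% in size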); details: ESRE-bla HeLa viability, CellTiter-Glo luminescence, 5 h; series mostly up to 61 µM
Outline: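 Luminescence readout: CellTiter-Glo, 30 min RT, same wells as the ESRE-bla reporter read. HeLa ESRE-bla, 1,500 cells/well, o/n 37 C; cpd 5 hr 37 C/5% CO2.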

[6] = qHTS assay to identify small molecule antagonists of the retinoid-related orphan receptor gamma (ROR-gamma) signaling pathway - cell viability counter screen (AID 1159520); details: Tet-on RORgamma CHO cells viability, ATP luminescence, 16 h; series mostly up to 92.4 µM; note: nearly all actives have a fitted effect of over 50% in size
Outline: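 Tet-on ROR gamma CHO cells (1,000/well) were plated 4 hr, given compounds in DMSO for 2 hr at 37 C, then induced with 1 uM final doxycycline for 16 hr. Viability was read as ATP by CellTiter-Glo luminescence after 30 min.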

[7] = target: Nuclear receptor ROR-gamma (Homo sapiens) (UniProt P51449); assay: qHTS assay to identify small molecule antagonists of the retinoid-related orphan receptor gamma (ROR-gamma) signaling pathway (AID 1159521;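 note: CHO cells with doxycycline inducible ROR-gamma driving an RORE luciferase reporter; top concentration of the series differs between compounds; nearly all actives have a fitted effect of over 50% in size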); details: Tet-on RORgamma CHO cells, RORE-luciferase, 16 h; series mostly up to 92.4 µM
Outline: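 RORγ antagonism is scored from reduced reporter luminescence in Tet-on CHO cells. Induction used 1 uM final doxycycline hyclate for 16 h at 37 C, following a 2 h compound exposure.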

[8] = qHTS assay to identify small molecule agonists of the AP-1 signaling pathway - cell viability counter screen (AID 1159525; calls by dose curve; note: nearly all actives have a fitted effect of over 55% in size); details: ME-180 AP-1-bla cells viability, ATP luminescence, 5 h; series mostly up to 76.8 µM
Outline: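 ME-180 AP-1-bla, 2500 cells/well, Opti-MEM + 0.5% dialyzed FBS; overnight 37 °C; cpd 15-pt titration, 5 h 37 °C; CellTiter-Glo 30 min RT; luminescence read; normalised to TOAB and DMSO controls.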

[9] = qHTS assay to identify small molecule agonists of the AP-1 signaling pathway (AID 1159526; calls by dose curve); details: ME-180 (cervical carcinoma) AP-1-bla reporter, beta-lactamase FRET ratio, 5 h; series mostly up to 76.8 µM
[10] = target: Retinoic acid receptor RXR-alpha (Homo sapiens) (UniProt P19793); assay: qHTS assay to identify small molecule agonists of the RXR signaling pathway (AID 1159527; calls by dose curve; note: nearly all actives have a fitted effect of over 35% in size); details: HEK293T RXRa-UAS-bla, beta-lactamase ratio, 16 h; series mostly up to 76.8 µM
Sequence of Retinoic acid receptor RXR-alpha (Homo sapiens) (P19793 whole entry, looked up): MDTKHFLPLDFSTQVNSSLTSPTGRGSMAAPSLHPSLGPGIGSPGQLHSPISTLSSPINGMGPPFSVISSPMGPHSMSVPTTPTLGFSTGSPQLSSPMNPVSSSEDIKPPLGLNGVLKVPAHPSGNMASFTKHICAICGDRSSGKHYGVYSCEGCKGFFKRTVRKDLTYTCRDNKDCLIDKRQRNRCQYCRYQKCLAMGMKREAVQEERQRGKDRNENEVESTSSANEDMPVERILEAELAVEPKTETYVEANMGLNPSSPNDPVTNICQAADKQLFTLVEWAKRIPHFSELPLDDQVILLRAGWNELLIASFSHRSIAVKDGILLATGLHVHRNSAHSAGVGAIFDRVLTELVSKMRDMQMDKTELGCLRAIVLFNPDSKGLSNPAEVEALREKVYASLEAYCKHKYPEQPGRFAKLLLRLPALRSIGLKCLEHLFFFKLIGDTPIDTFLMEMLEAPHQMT
Outline: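 qHTS of the Tox21 10K library in GeneBLAzer RXR-alpha HEK 293T cells carrying a beta-lactamase reporter […]; 16 hr treatment, 9-cis retinoic acid as agonist control, FRET read-out.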

[11] = qHTS assay to identify small molecule agonists of the RXR signaling pathway - cell viability counter screen (AID 1159529); details: RXR-alpha-bla HEK293T viability, CellTiter-Glo, 16 h; series mostly up to 76.8 µM; note: nearly all actives have a fitted effect of over 50% in size
Outline: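 Cell viability is measured by CellTiter-Glo luminescence, 30 min at room temperature, in wells already read for beta-lactamase. Engineered HEK 293T cells (RXR-alpha-UAS-bla) are dosed 16 hr at 37 C. Tetraoctyl ammonium bromide serves as positive control.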

[12] = qHTS assay to identify small molecule antagonists of the retinoid acid receptor (RAR) signaling pathway - cell viability counter screen (AID 1159551); details: C3RL4 cells viability, ATP luminescence (CellTiter-Glo), 6 h; series mostly up to 92.4 µM; note: nearly all actives have a fitted effect of over 35% in size
Outline: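 Retinol-stimulated (1 uM final) C3RL4 cells, compound 6 h, 37 C; readout CellTiter-Glo luminescence (ATP) after 30 min RT incubation.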

[13] = qHTS assay to identify small molecule antagonists of the retinoic acid receptor (RAR) signaling pathway (AID 1159552; note: nearly all actives have a fitted effect of over 50% in size); details: C3RL4 RARE luciferase reporter, retinol-stimulated, 6 h; series mostly up to 92.4 µM
Outline: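 Quantitative HTS in C3RL4 RARE-luciferase reporter cells. Compounds were added with 1 uM (final) retinol; luminescence was read after 6 hr.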

[14] = qHTS assay to identify small molecule agonists of the retinoic acid receptor (RAR) signaling pathway (AID 1159553); details: C3RL4 RARE luciferase reporter, agonist, 6 h; series mostly up to 73.3 µM
Outline: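 Reporter readout comes from luciferase under RARE control in C3RL4 cells; compound exposure lasts 6 hr at 37 C in 5% CO2, and luminescence is recorded following a 30 min room-temperature incubation with reagent.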

[15] = qHTS assay to identify small molecule antagonists of the estrogen related receptor (ERR) signaling pathway - cell viability counter screen (AID 1224818); details: ERR reporter cell line viability counter screen; series mostly up to 46.1 µM;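 note: viability measured after 17.5 h of compound exposure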
Outline: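 After a 6 h pre-incubation, ERR cells were dosed by pin tool with compounds, positive/negative controls or DMSO alone. Following 17.5 h at 37 C and 30 min with CellTiter-Fluor, fluorescence was recorded.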

[16] = qHTS assay to identify small molecule antagonists of the estrogen related receptor (ERR) signaling pathway (AID 1224819); details: ERR reporter cell line, luciferase inhibition; series mostly up to 46.1 µM
Outline: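 Luminescence readout (One-Glo, 30 min, RT) of ERR cell line after 18 h compound exposure at 37 C; cells seeded 2,000/well, pre-incubated 6 h, compounds pinned from DMSO stocks.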

[17] = qHTS assay to identify small molecule agonists of the estrogen related receptor (ERR) signaling pathway (AID 1224820); details: ERR reporter cell line, luciferase agonist mode; series mostly up to 46.1 µM
Outline: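 Quantitative HTS of the LOPAC library used NTP ERR reporter cells treated 18 h at 37 C. Signal is luminescence after One-Glo addition and a 30 min room-temperature incubation.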

[18] = test system: estrogen-related receptor alpha (ERRalpha) with PGC-1alpha coactivator, human; assay: qHTS assay to identify small molecule antagonists of the estrogen related receptor signaling pathway with the pleiotropic PPARgamma coactivator (PGC) (AID 1224821; calls by dose curve); details: ERR/PGC reporter cell line, luciferase, antagonist mode; series mostly up to 46.1 µM
Outline: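 Quantitative HTS for antagonism: PGC/ERR cells received compounds after 6 h attachment and were incubated 18 h at 37 C, with luminescence (One-Glo) as the endpoint.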

[19] = qHTS assay to identify small molecule antagonists of the estrogen related receptor signaling pathway with the pleiotropic PPARgamma coactivator (PGC) cell viability counter screen (AID 1224822;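 note: viability read after 17.5 h compound exposure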); details: ERR/PGC reporter cell line viability counter screen; series mostly up to 46.1 µM
Outline: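 PGC/ERR cells were plated at 2,000 per well and allowed 6 h to settle before compound addition. Following 17.5 h at 37 C, CellTiter-Fluor reagent was added and fluorescence was read 30 min later.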

[20] = qHTS assay to identify small molecule agonists of the estrogen related receptor signaling pathway with the pleiotropic PPARgamma coactivator (PGC) (AID 1224823); details: ERR/PGC reporter cell line, luciferase agonist mode; series mostly up to 46.1 µM
Outline: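 Cell-based luciferase assay in the NTP-supplied PGC/ERR line, 2,000 cells/well; 18 h compound exposure at 37 C, luminescence after One-Glo.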

Measured: Potency

CCCOc1nn(C(=O)NS(=O)(=O)c2ccccc2C(=O)OC)c(=O)n1C
not listed: [15] | [16] | [17] | [18] | [19] | [20]
inactive: all other assays above

ClCCN1CCCC1
not listed: [15] | [16] | [17] | [18] | [19] | [20]
inactive: all other assays above

O=C(O)CBr
not listed: [15] | [16] | [17] | [18] | [19] | [20]
inactive: all other assays above

N[C@@H]1C[C@H]1c1ccccc1
not listed: [15] | [16] | [17] | [18] | [19] | [20]
inactive: all other assays above

CC(C)(N)Cc1ccccc1Cl
not listed: [15] | [16] | [17] | [18] | [19] | [20]
inactive: all other assays above

CCN(CCO)CCO
not listed: [15] | [16] | [17] | [18] | [19] | [20]
inactive: all other assays above

C=CCN1CC[C@]23CCCC[C@H]2[C@H]1Cc1ccc(O)cc13
not listed: [15] | [16] | [17] | [18] | [19] | [20]
inactive: all other assays above

CS(=O)(=O)c1ccc(C(=O)C2C(=O)CCCC2=O)c(Cl)c1COCC(F)(F)F
not listed: [15] | [16] | [17] | [18] | [19] | [20]
inactive: all other assays above

Cc1ccc(Cl)c(O)c1
not listed: [15] | [16] | [17] | [18] | [19] | [20]
inactive: all other assays above

COc1cc(CCN)cc(OC)c1OC
not listed: [15] | [16] | [17] | [18] | [19] | [20]
inactive: all other assays above

CC1=C2[C@H]3OC(=O)[C@@H](C)[C@@H]3CC[C@@]2(C)C=CC1=O
not listed: [15] | [16] | [17] | [18] | [19] | [20]
inactive: all other assays above

CCNc1nc(NCC)nc(SC)n1
not listed: [15] | [16] | [17] | [18] | [19] | [20]
inactive: all other assays above

CCC(CC)(CNC(=O)CCCO)c1cccc(OC)c1
not listed: [15] | [16] | [17] | [18] | [19] | [20]
inactive: all other assays above

CC1NCCOC1c1ccccc1 (centres undefined)
not listed: [15] | [16] | [17] | [18] | [19] | [20]
inactive: all other assays above

O=CCCl
not listed: [15] | [16] | [17] | [18] | [19] | [20]
inactive: all other assays above

CCOP(=S)(OCC)SCCl
not listed: [15] | [16] | [17] | [18] | [19] | [20]
inactive: all other assays above

CC[C@@H](CO)NC(=O)[C@@H]1C=C2c3cccc4[nH]cc(c34)C[C@H]2N(C)C1
not listed: [10]
inactive: all other assays above

CCC(=O)OC1(c2ccccc2)CCN(C)CC1
not listed: [14] | [15] | [16] | [17] | [18] | [19] | [20]
inactive: all other assays above

CN1COCN(Cc2cnc(Cl)s2)/C1=N\[N+](=O)[O-]
not listed: [14] | [15] | [16] | [17] | [18] | [19] | [20]
inactive: all other assays above
